Measurements as given in PubChem BioAssay AID651681 (Broad Institute, 2012).
Active and inactive are the calls of the source.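 Rule for the calls: active = compound with fitted CDK2 half-maximal potency at or below twice its top tested dose; inconclusive = flat curve near 30 to 70% inhibition, or poor fit; inactive = the rest.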

Target: Cyclin-dependent kinase 2 (Homo sapiens) + Cyclin-A2 (Homo sapiens) (UniProt P20248+P24941)
Assay: CDK2/cyclin A inhibitors, off-target check, dose response, selectivity assay for Dyrk1A inhibitor project, biochemical, dry powder, set 3 (AID 651681)
Conditions: CDK2/cyclin A ADP-Glo luminescence, histone H1 peptide; series mostly up to 10 µM

Cyclin-dependent kinase 2 (Homo sapiens) + Cyclin-A2 (Homo sapiens), sequence (P20248 whole entry, looked up, one chain of several): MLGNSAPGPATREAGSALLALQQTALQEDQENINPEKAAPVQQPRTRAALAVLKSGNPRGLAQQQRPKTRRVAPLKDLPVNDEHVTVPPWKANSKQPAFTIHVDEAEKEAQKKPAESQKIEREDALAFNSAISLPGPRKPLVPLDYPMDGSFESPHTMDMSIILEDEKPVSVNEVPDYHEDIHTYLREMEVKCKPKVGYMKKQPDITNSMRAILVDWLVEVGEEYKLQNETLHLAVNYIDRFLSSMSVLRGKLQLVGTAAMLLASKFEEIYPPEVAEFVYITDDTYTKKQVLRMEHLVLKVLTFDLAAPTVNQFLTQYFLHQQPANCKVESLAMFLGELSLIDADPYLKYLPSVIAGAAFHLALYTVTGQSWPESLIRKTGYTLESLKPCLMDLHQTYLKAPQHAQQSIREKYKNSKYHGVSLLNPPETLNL

outcome, inactive:
COc1ccc(C2=Nn3c(nnc3-c3cccnc3)SC2)cc1, CN(CC(=O)Nc1nc2ccc(Cl)cc2s1)S(=O)(=O)c1ccc(Cl)cc1, COc1ccc2nc(NC(=O)C3CCN(S(=O)(=O)c4cccc5nonc45)CC3)sc2c1, O=C(NCc1ccco1)c1sc2ccccc2c1Cl, COc1ccc(CNC(=O)c2sc3ccccc3c2Cl)cc1, COc1ccc(OC)c(CNC(=O)c2sc3ccccc3c2Cl)c1, COc1ccc2nc(NC(=O)C3CCCN(S(=O)(=O)c4cccc5cccnc45)C3)sc2c1 (stereo not drawn), CN(CC(=O)Nc1nc2ccc(Cl)cc2s1)S(=O)(=O)c1ccc(C#N)cc1, Cc1cccc2sc(NC(=O)CN(C)S(=O)(=O)c3ccc(Cl)cc3)nc12, CC(C)n1cnc2cc(NCc3cccc4ccccc34)ccc21, COc1ccc2c(Cl)c(C(=O)NCc3ccccc3)sc2c1, O=C(NCc1ccccc1)c1sc2ccccc2c1Cl, COc1ccc(OC)c(C2=Nn3c(nnc3-c3ccccc3)SC2)c1, CN(CC(=O)Nc1nc2ccccc2s1)S(=O)(=O)c1ccccc1, COc1ccc2nc(NC(=O)C3CCCN(S(=O)(=O)c4cccc5nonc45)C3)sc2c1 (stereo not drawn), CCCCN(c1nc2ccccc2s1)S(=O)(=O)c1ccc(Cl)cc1, COc1ccc2nc(NC(=O)C3CCN(S(=O)(=O)c4cccnc4)CC3)sc2c1, Cc1ccc(S(=O)(=O)N(C)CC(=O)Nc2nc3ccccc3s2)cc1
